From PubChem
Compounds with a hit are over-represented: about 11% of the library has one in this group of screens.
G9a inh – blocks human histone lysine methyltransferase G9a; Q96KQ7; G9a H3K9 monomethylation, AlphaScreen, 2 h; Potency, µM (highest dose often 102 µM), hits mostly inhibitors; 8.8% of 350,000 active; AID 504332; further: nearly all actives have a fitted effect of over 75% in size
Target sequence (Q96KQ7 913-1193 limits assumed): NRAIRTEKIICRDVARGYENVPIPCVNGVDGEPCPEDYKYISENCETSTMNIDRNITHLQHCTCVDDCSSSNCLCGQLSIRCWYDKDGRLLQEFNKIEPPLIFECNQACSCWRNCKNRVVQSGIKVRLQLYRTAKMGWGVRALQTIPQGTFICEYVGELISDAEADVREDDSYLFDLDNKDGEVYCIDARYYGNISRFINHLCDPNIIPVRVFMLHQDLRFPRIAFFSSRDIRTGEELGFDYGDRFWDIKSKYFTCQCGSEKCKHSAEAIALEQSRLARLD
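Signal arises when biotinylated H3K9 peptide, once monomethylated, bridges streptavidin donor and antibody-captured acceptor beads. Enzyme at 20 nM was preincubated 15 min with test compounds; peptide 500 nM and SAM 20 uM then reacted for 2 h.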
HP1b chromo inh – HP1-beta chromodomain-methylated histone interaction inhibition. P83916. AlphaScreen HP1-beta / biotin-H3K9me3 peptide binding. Potency, µM (doses to about 114 µM), usual class: inhibitors. 0.56% of 390,000 active. AID 540317; further: nearly all actives have a fitted effect of over 70% in size
Target sequence (P83916 whole entry, looked up): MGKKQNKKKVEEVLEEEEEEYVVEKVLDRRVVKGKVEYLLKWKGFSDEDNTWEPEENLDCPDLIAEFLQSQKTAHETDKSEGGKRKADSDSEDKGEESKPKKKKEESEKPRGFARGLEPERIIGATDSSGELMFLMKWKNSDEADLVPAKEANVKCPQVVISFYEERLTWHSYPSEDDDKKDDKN
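Compound inhibition of the preformed complex between 50 nM HP1-beta and 50 nM biotinylated H3K9me3 peptide was read by AlphaScreen. Buffer was PBS pH 7.4 with 0.01% Tween-20. Incubations ran 30 min at room temperature, with 10 ug/mL donor/acceptor beads.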
L3MBTL1 block – blocks human L3MBTL1 | Q9Y468 | AlphaScreen L3MBTL1–H3K9me1 peptide binding | Potency, µM (top dose mostly 57.1 µM), usual class: inhibitors | 0.66% of 230,000 active | AID 485360; further: nearly all actives have a fitted effect of over 60% in size
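AlphaScreen assay: L3MBTL1 (50 nM final) was preincubated 30 min at room temperature with biotinylated H3(1-15)K9me1 peptide (75 nM final), then 30 min with library compounds; streptavidin donor and nickel chelate acceptor beads (10 ug/mL final) added, 30 min dark.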
BAZ2B block – blocks human BAZ2B. Q9UIF8. AlphaScreen BAZ2B-H3K14Ac peptide displacement. Potency, µM (highest dose often 114 µM), usual class: inhibitors. 4.4% of 360,000 active. AID 504333; further: nearly all actives have a fitted effect of over 60% in size
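AlphaScreen luminescence quantifies BAZ2B engagement of H3K14Ac peptide; the protein and biotinylated peptide are both at 50 nM final, buffer PBS pH 7.4 with 0.01% Tween-20, all steps at room temperature.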
JMJD2A Tudor – blocks the human JMJD2A Tudor domain; Potency, µM (titrated, usually from 114 µM), usual class: inhibitors; AlphaScreen JMJD2A-Tudor / H3K4me3 peptide binding; 4.4% of 390,000 active; further: nearly all actives have a fitted effect of over 50% in size
Numbers stand for hits; i = inactive; ? = inconclusive; nt = not tested or not shown; ! = a repeat was not active; [ ] = another dose, or the depositor's remark. The call rests on the fitted dose curve; in most records, active means well fitted inhibition curve with a large enough effect; inconclusive means small, poorly fitted or top-dose-only effect; inactive means no such curve, though single readings can be large or run the other way.

SMILES	G9a inh	HP1b chromo inh	L3MBTL1 block	BAZ2B block	JMJD2A Tudor
CCc1nnc(NS(=O)(=O)c2ccc(NC(=S)NC(=O)/C=C/c3ccccc3)cc2)s1	?	i	i	?	79µM
CCOc1ccc(C(=O)Nc2cccc(C(C)=O)c2)cc1[N+](=O)[O-]	i	i	i	i	i
Cc1ccc(CSc2cn(CC(=O)N3CCCCC3)c3ccccc23)cc1	i	i	nt	i	i
CC1=C/C(=C(/c2ccc(O)c(C)c2)c2ccccc2S(=O)(=O)O)C=CC1=O	i[12.7 µM]	?	?	50µM	i
CCCN(CCC)c1nc(N)nc(C#N)n1	nt	i	nt	nt	i
CC(=O)Nc1cccc(NC(=O)C(=O)NCCc2csc3nc(-c4ccccc4F)nn23)c1	i	i	nt	i	i
CCc1ccc2[nH]c(=O)c(CN(CCCN3CCOCC3)C(=O)Nc3cccc(Cl)c3)cc2c1	50µM	i	i	?	?
FC(F)(F)c1ccc(CN2CCN(Cc3ccco3)CC2)cc1	50µM	i	i	i	i
CCCCSc1nnc2n(-c3cccc(C)c3)c(=O)c3c4c(sc3n12)CCCC4	i	i	nt	i	i
CCCS(=O)(=O)NCc1cn2c(C)csc2n1	56.2µM	i	i	i	i
Cc1ccc(NC(=O)CSc2nnc(Cc3cccn3C)n2-c2ccc(F)cc2)c(C)c1	28µM	i	nt	?	i
COc1cccc(CNC(=O)CN2C(=O)N(c3cc(C)ccc3C)S(=O)(=O)c3ccccc32)c1OC	i	i	nt	i	i
CCN(CC)c1ccc(NC(=O)/C=C/c2cc(Br)ccc2OC)cc1	i[0.0925 µM]	?	?	8.9µM	4µM
CCCCNc1c(-c2ccc(OC)c(SC(C)CC)c2)nc2cc(C)ccn12 (centres undefined)	nt	i	i	nt	?
COc1cc2[nH]c(=S)n(CC3CCCO3)c(=O)c2cc1OC (centres undefined)	?	i	nt	i	79.4µM
CCCCCCCNC1=CC(=O)CC(c2ccco2)C1 (centres undefined)	?	i	?	?	50µM
COC(=O)c1cccc(Nc2nn3c(=O)c4cc5c(cc4nc3s2)OCO5)c1	i	i	nt	i	i
COc1cc(C(=S)N2CCOCC2)ccc1OS(=O)(=O)c1ccc(Cl)cc1	35µM	i	i	i	i
Nc1ccccc1C(=O)NNc1c2ccccc2nc2ccccc12	18µM	18µM	?	28µM	32µM
CCOc1ccc(OCCCC(=O)Nc2cc(Cl)ccc2-n2cncn2)cc1	i	i	i	i	i
COc1ccc(N/N=C(C)/C(=N/O)C(=O)Nc2ccccc2)cc1	22µM	?	i	i	?
Cc1ccc(OCC(=O)Nc2ccc([N+](=O)[O-])cc2)cc1	i	i	i	i	i
CCOc1cc2[nH]c(=S)n(CC3CCCN3CC)c(=O)c2cc1OCC (centres undefined)	?	i	i[11.4 µM]	i	?
N#CCCN(Cc1cccnc1)C(=S)NC(=O)c1ccc(S(=O)(=O)N2CCCC2)cc1	28.2µM	i	i	i	i
Cc1ccc2nc3sc(C(=O)NCc4ccco4)c(N)c3cc2c1	1.58µM	i	i	i	i
SMILES	G9a inh	HP1b chromo inh	L3MBTL1 block	BAZ2B block	JMJD2A Tudor
O=C(Nc1c(C(=O)O)[nH]c2ccc(F)cc12)c1cccc(C(F)(F)F)c1	?	?	i	i	79.4µM
O=C(CNC(=O)c1ccco1)NNC(=O)c1cccc(Cl)c1	nt	i	i	nt	i
CC(C)=CCN1CCN(Cc2cnc(-c3ccccc3)s2)CC1CCO (centres undefined)	i	i	i	i	i
Cc1cccc(NC(=S)N/N=C/c2cccn2Cc2ccc(F)cc2)c1	?	i	nt	8.91µM	i
CC1CCCN(c2c([N+](=O)[O-])c(=O)oc3ccccc23)C1 (centres undefined)	45µM	i	i	i	i
O=C(O)c1n[nH]c2ccccc12	?	i	i	i	28µM
Cc1csc(Nc2ccc(C(=O)O)cc2)n1	i	i	i	i	i
COc1ccc(C2=CSC(/N=C/c3ccc(F)cc3)=NN2)cc1	25µM	?	i	i	?
CCOC(=O)C1=C(COC(=O)/C=C/c2cccc([N+](=O)[O-])c2)NC(=O)NC1C (centres undefined)	i	i	i	i	i
CC1=NN(c2ccccc2)C(=O)/C1=C/c1ccc(-c2ccc(C)c(C(=O)O)c2)o1	nt	?	nt	nt	40µM
COCCNS(=O)(=O)c1cc2[nH]c3c(c2cc1C)C(=O)CC(C)(C)C3	?	i	nt	i	i
Cc1ccc(NC(=O)C2CCC(CNS(=O)(=O)c3ccc4c(c3)CCCC(=O)N4)CC2)c(C)c1 (centres undefined)	i	i	nt	i	i
CC1CC(C)CN(CCC(=O)Nc2cccc(Cl)c2)C1 (centres undefined)	i[2.33 µM]	i	nt	i	i
Cc1c(Cl)cccc1NC(=O)CNc1cccc(C(F)(F)F)c1	70.8µM	i	i	i	i
CCOc1ccc(Nc2nc(N3CCCC3)nc(N3CCN(c4ccc(OC)cc4)CC3)n2)cc1	?	i	nt	i	i
O=C(Oc1c(Br)cc(C(=S)N2CCOCC2)cc1Br)c1ccc(Cl)cc1	nt	?	i	?	?
COC(=O)/C=C/C(=O)Nc1cccnc1	50µM	i	i	i	i
COc1ccc(-c2nc3n(n2)C(=O)CC(c2ccco2)S3)cc1 (centres undefined)	2.24µM	i	?	?	31.6µM
CSc1nc(N)c2ncn([C@@H]3O[C@H](COP(=O)(O)OP(=O)(O)O)[C@H](O)[C@H]3O)c2n1	i[12.7 µM]	nt	nt	nt	nt
Cc1ccc(NC2=C/C(=N/S(=O)(=O)c3cccs3)c3ccccc3C2=O)cc1C	i	i	i	?	i
CCOC(=O)C1CCN(C(=O)CC(C)c2ccccc2)CC1 (centres undefined)	i	?	nt	i	28.2µM
COc1ccccc1NC(=O)CSc1nnc(-c2nonc2NC(C)=O)n1-c1ccccc1	i	i	nt	i	i
COc1ccc(C(=O)N/N=C/c2sc3ccccc3c2O)cc1	50µM	i	i	45µM	?
O=C1c2ccccc2-c2onc3c(Br)cc(NC4CCCCC4)c1c23	i	i	nt	i	i
CN(Cc1ccccc1)C(=O)COC(=O)CCN1C(=O)C2CC=CCC2C1=O (centres undefined)	i[12.7 µM]	i	i	i	i
COc1ccc(C(=O)Nc2cc(-c3ccccc3)nn2-c2ccccc2F)cc1	i[12.7 µM]	i	i	i	i
Cc1ccc2ncc(C(=O)Nc3cccc(C(F)(F)F)c3)c(=O)n2c1	i	i	nt	i	i
O=C(CCN1C(=O)/C(=C/c2ccc(Cl)cc2)SC1=S)Nc1cccc(C(=O)O)c1	44.7µM	i	nt	31.6µM	50.1µM
